# Screening results (PubChem)
# p-CIP stab down – compounds decreasing mouse p/CIP protein stability | Q05BA5 | F442A p/CIP-EGFP cells, EGFP fluorescence, 16 h | decrease of EGFP signal, % at 10 µM | actives 0.01% (n = 290,000) | AID 1984;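 active = EGFP signal decrease of at least 30% at 10 µM or well 3 SD below plate mean, unless failing retest; inactive = the rest, including hits failing retest or dose response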
# MsrA act – activates bovine MsrA enzyme; purified bovine MsrA, absorbance read-out; activation, % at 10.6 µM; actives 0.3% (n = 360,000); in the data active = activation above about 7.5%;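 also: 0% = vehicle and 100% = reference activator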
# MsrA inhibitor – inhibitors of bovine MsrA | purified bovine MsrA, absorbance read-out | inhibition, % at 15.5 µM | actives 0.75% (n = 360,000);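 also: 0% = vehicle wells with enzyme and 100% = reference inhibitor wells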
# 14-3-3 Bad inh – disrupts binding of bovine 14-3-3 zeta to phospho-Bad peptide; P63103; TR-FRET 14-3-3zeta/Dy647-pBad peptide displacement, 1 h; inhibition, % at 21.7 µM; actives 0.71% (n = 220,000); AID 781;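 active = inhibition above about 70%, limit read from the data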;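 also: 0% = full 14-3-3 plus peptide FRET controls and 100% = background without 14-3-3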
# Target sequence (P63103 whole entry, looked up): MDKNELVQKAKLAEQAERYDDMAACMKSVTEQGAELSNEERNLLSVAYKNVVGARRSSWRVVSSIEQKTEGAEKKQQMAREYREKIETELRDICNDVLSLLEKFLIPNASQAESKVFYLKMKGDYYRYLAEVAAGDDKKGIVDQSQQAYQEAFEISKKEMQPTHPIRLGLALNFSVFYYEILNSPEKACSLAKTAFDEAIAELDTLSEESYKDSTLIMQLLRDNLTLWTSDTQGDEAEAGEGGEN
# MsrA conf – bovine MsrA inhibition, confirmed | shares compounds with MsrA inhibitor | purified bovine MsrA, absorbance read-out | inhibition, % at 15.5 µM | actives 41% (n = 2,300);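 also: coupled to thioredoxin reductase with NADPH and selenocystamine and DMSO as substrate; 0% = vehicle only and 100% = full effect of reference inhibitor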
# Active calls of the source: *; nt = no result given. Hits are enriched below; roughly 1.4% of the tested compounds scored in any of these assays. Rule as the data show it, unless noted: active = inhibition above about 4.5%; inactive = the rest.
SMILES,p-CIP stab down,MsrA act,MsrA inhibitor,14-3-3 Bad inh,MsrA conf
O=C(CCc1ccccc1)NCCC1=CCCCC1,-4,-3,0,-3,nt
NC(=O)c1ccc(NC(=O)COC(=O)CCCN2C(=O)c3cccc4cccc(c34)C2=O)cc1,10,-12,1,-6,nt
O=C(NN=Cc1ccccc1C(=O)O)c1ccc(NS(=O)(=O)c2cccs2)cc1,nt,-4,5,nt,nt
CN(C)c1ccc(C=Nc2ccccc2)cc1,-10,-3,3,-13,nt
O=C(NNC(=O)C1CC1)c1cc2cc3ccccc3nc2s1,0,-4,4.9*,-1,2
O=C(c1ccco1)c1cc2c(ccc3ccccc32)oc1=O,-10,-4,13*,-4,28*
CN(C)c1ccc(C(=O)Nc2nnc(C3=COCCO3)o2)cc1,-1,-10,5.1*,-16,4
COc1ccc(/C=[N+](\[O-])C2N(c3ccccc3)C(=S)SC2(C)C)cc1OC (stereo not drawn),-1,-5,5.0*,-3,3
CCCOc1c(OC)cccc1C1CC(=O)Nc2cc3c(cc21)OCO3 (stereo not drawn),-16,-4,5.1*,-7,4.7*
Cn1c(NCCN2CCCC2)nc2cc(-c3ccccc3)sc2c1=O,nt,1,0,nt,nt
CCc1nnc(NC(=O)c2ccncc2)s1,-3,-2,5.6*,-11,0
CN(C)c1ccc(C=Nc2cnn(C)c2C(N)=O)cc1,-11,-3,4.9*,-4,3
CCOC(=O)c1ccc2cccc(C)n2c1=O,7,-10,nt,9,nt
CN(C)c1ccc(C=Nc2ccc(N(C)C)cc2)cc1,-9,1,7.2*,-7,4.8*
CC(=O)Nc1cccc(NC(=O)Nc2cccc3ccccc23)c1,2,-5,0,nt,nt
CC1Sc2ccc(S(=O)(=O)CCC(=O)N3CCN(c4cccc(Cl)c4)CC3)cc2NC1=O (stereo not drawn),-11,-4,-2,nt,nt
O=c1[nH]c(/C=C/c2ccc([N+](=O)[O-])cc2)c([N+](=O)[O-])c(=O)[nH]1,0,-6,5.4*,nt,5.6*
CCCn1c(Cc2ccccc2)n[nH]c1=S,1,1,0,-9,nt
c1ccc(-n2nnnc2-n2cnc3ccccc32)cc1,-6,-1,9.9*,-12,4.7*
Cc1ccc(C(=O)N/N=C\c2ccc(Br)o2)o1,-4,-10,6.4*,9,6.7*
Nc1nc2nccc(-c3ccc(Cl)cc3)n2n1,-8,-5,5.2*,-2,2
CCOC(=O)c1cc(C(C)=O)c(=O)n(C)c1N,-9,-5,5.9*,29,4.8*
O=C(/C=C/c1cccs1)Nc1scc(-c2ccccc2)c1C(=O)O,6,-9,11*,92*,5.6*
O=C(O)c1ccc([N+](=O)[O-])c2c1C(=O)c1ccccc1C2=O,nt,-3,3,nt,nt
COc1ccc(C=CC(=O)c2ccc(OC)c(OC)c2)cc1O,nt,-11,4.7*,nt,3
SMILES,p-CIP stab down,MsrA act,MsrA inhibitor,14-3-3 Bad inh,MsrA conf
CS(=O)(=O)N(CC(=O)O)c1cc(C(F)(F)F)ccc1Cl,nt,0,0,nt,nt
O=C(CN1C(=O)NC2(CCCC2)C1=O)Oc1ccc2ccc(=O)oc2c1,nt,-3,2,nt,nt
O=C(COC(=O)CCCN1C(=O)c2cccc3cccc(c23)C1=O)Nc1ccc(Cl)cc1,-4,-5,4.8*,-1,1
Cc1cc(=O)n(-c2ccccc2Cl)[nH]1,-3,-9,0,-16,nt
Cc1nn(C)cc1/C=C/C(=O)c1cccs1,-6,-4,5.4*,-3,4
Cc1ccc(C)c(OC(C)C(=O)Nc2ccc(S(=O)(=O)Nc3nccs3)cc2)c1 (stereo not drawn),-10,-3,0,nt,nt
O=C(NNC(=O)c1cc2cc3ccccc3nc2s1)c1ccc(F)cc1,-6,-11,1,13,nt
C=CCN=C1NC(c2cccc(Cl)c2)C(C(=O)OC)=C(C)N1Cc1cccc(C(F)(F)F)c1 (stereo not drawn),nt,nt,0,nt,nt
COc1ccc(CCNC(=O)C2CCN(S(=O)(=O)c3ccc(-n4cnnn4)cc3)CC2)cc1OC,-2,-2,56*,-12,-1
N#C/C(=C/c1ccc(Br)o1)C(N)=O,-1,-4,4.7*,10,5.5*
Cc1ccc(C(O)c2ncc(-c3cccc(C(F)(F)F)c3)[nH]2)cc1 (stereo not drawn),nt,3,-1,nt,nt
CCOC(=O)C1=CN(Cc2cccc(F)c2)S(=O)(=O)NC1CCc1ccccc1 (stereo not drawn),nt,1,-1,nt,nt
COc1cc(-c2ccc(Nc3ccccc3C(=O)O)c(OC)c2)ccc1Nc1ccccc1C(=O)O,-6,-7,4.9*,97*,5.3*
CN(C)c1ccc(/C=N/NC(=O)c2cccc(C(=O)N/N=C/c3ccc(N(C)C)cc3)n2)cc1,-3,-3,-1,9,nt
CN1OC[C@@H]2CN(Cc3ccc4c(c3)OCO4)[C@H](c3ccc(-n4ccnc4)cc3)C[C@@H]21,nt,nt,-1,nt,nt
